# Measured values reported in publication PMC8384837, “Expanding the binding specificity for RNA recognition by a PUF domain”.
# Experiments:
# Assay in all cases: yeast three-hybrid, YBZ-1, SC-Leu-His + 0.5 mM 3-AT, 4 days
# Settings in all cases: tags: N-Gal4 AD-HA kept; label: inside an RPR1-promoter hybrid RNA with tandem MS2 sites; ssRNA
# PUM1 PUF domain R7-KGS = PUM1 PUF domain R7-KGS (Homo sapiens, UniProt Q14671 828-1176, S1079K;N1080G;E1083S)
# Procedure, shortened: (§1)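 A centromeric plasmid in strain YBZ-1 co-expressed Pumilio-1 PUF domain libraries, randomized at the three base-contacting residues of each repeat, with matching RNA elements; the strain carries a LexA–MS2 coat fusion and a HIS3 reporter. After four days on SC-Leu (input) or SC-Leu-His + 0.5 mM 3-AT (selection), the repeat regions were PCR-amplified and Illumina-sequenced. The interaction score is the log change in variant frequency from input to selection, using log2 and a pseudocount of 1 where absent.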
# PUM1 PUF domain R7-KRS = PUM1 PUF domain R7-KRS (Homo sapiens, UniProt Q14671 828-1176, S1079K;N1080R;E1083S)
# Procedure, shortened: as §1
# PUM1 PUF domain R4-WAG = PUM1 PUF domain R4-WAG (Homo sapiens, UniProt Q14671 828-1176, N971W;H972A;Q975G)
# Procedure, shortened: as §1
# PUM1 PUF domain R4-GWY = PUM1 PUF domain R4-GWY (Homo sapiens, UniProt Q14671 828-1176, N971G;H972W;Q975Y)
# Procedure, shortened: as §1
# PUM1 PUF domain R1-KLL = PUM1 PUF domain R1-KLL (Homo sapiens, UniProt Q14671 828-1176, S863K;R864L;Q867L)
# Procedure, shortened: as §1
# PUM1 PUF domain R8-HWL = PUM1 PUF domain R8-HWL (Homo sapiens, UniProt Q14671 828-1176, N1122H;Y1123W;Q1126L)
# Procedure, shortened: as §1
# PUM1 PUF domain R8-VHR = PUM1 PUF domain R8-VHR (Homo sapiens, UniProt Q14671 828-1176, N1122V;Y1123H;Q1126R)
# Procedure, shortened: as §1
# PUM1 PUF domain R8-HFS = PUM1 PUF domain R8-HFS (Homo sapiens, UniProt Q14671 828-1176, N1122H;Y1123F;Q1126S)
# Procedure, shortened: as §1
# PUM1 PUF domain R7-RRM = PUM1 PUF domain R7-RRM (Homo sapiens, UniProt Q14671 828-1176, S1079R;N1080R;E1083M)
# Procedure, shortened: as §1
# PUM1 PUF domain R3-LRC = PUM1 PUF domain R3-LRC (Homo sapiens, UniProt Q14671 828-1176, C935L;Q939C)
# Procedure, shortened: as §1
# PUM1 PUF domain R3-TME = PUM1 PUF domain R3-TME (Homo sapiens, UniProt Q14671 828-1176, C935T;R936M;Q939E)
# Procedure, shortened: as §1
# PUM1 PUF domain R3-LYA = PUM1 PUF domain R3-LYA (Homo sapiens, UniProt Q14671 828-1176, C935L;R936Y;Q939A)
# Procedure, shortened: as §1
sequence,measurement,setting,value
GGCUAGAACUAGUGGAUCCCCCGGCGCCCGGCGGCUCGAGCCCGGGUAAGUUUAAAUAGUCUGCAUGCCGCCGGGCGCCAUGCCUGCAGGUCGACUCUAGAAAACAUG,binding signal,PUM1 PUF domain R7-KGS,3.39 log2 enrichment (interaction score)
same,binding signal,PUM1 PUF domain R7-KRS,2.06 log2 enrichment (interaction score)
GGCUAGAACUAGUGGAUCCCCCGGCGCCCGGCGGCUCGAGCCCGGGUAAGUGUAUAUAGUCUGCAUGCCGCCGGGCGCCAUGCCUGCAGGUCGACUCUAGAAAACAUG,binding signal,PUM1 PUF domain R4-WAG,4.74 log2 enrichment (interaction score)
same,binding signal,PUM1 PUF domain R4-GWY,5.08 log2 enrichment (interaction score)
GGCUAGAACUAGUGGAUCCCCCGGCGCCCGGCGGCUCGAGCCCGGGUAAGUGUAAAUCGUCUGCAUGCCGCCGGGCGCCAUGCCUGCAGGUCGACUCUAGAAAACAUG,binding signal,PUM1 PUF domain R1-KLL,4.54 log2 enrichment (interaction score)
GGCUAGAACUAGUGGAUCCCCCGGCGCCCGGCGGCUCGAGCCCGGGUAAGUGUACAUAGUCUGCAUGCCGCCGGGCGCCAUGCCUGCAGGUCGACUCUAGAAAACAUG,binding signal,PUM1 PUF domain R4-WAG,3.92 log2 enrichment (interaction score)
GGCUAGAACUAGUGGAUCCCCCGGCGCCCGGCGGCUCGAGCCCGGGUAAGCGUAAAUAGUCUGCAUGCCGCCGGGCGCCAUGCCUGCAGGUCGACUCUAGAAAACAUG,binding signal,PUM1 PUF domain R8-HWL,4.14 log2 enrichment (interaction score)
same,binding signal,PUM1 PUF domain R8-VHR,3.33 log2 enrichment (interaction score)
same,binding signal,PUM1 PUF domain R8-HFS,2.47 log2 enrichment (interaction score)
GGCUAGAACUAGUGGAUCCCCCGGCGCCCGGCGGCUCGAGCCCGGGUAAGUCUAAAUAGUCUGCAUGCCGCCGGGCGCCAUGCCUGCAGGUCGACUCUAGAAAACAUG,binding signal,PUM1 PUF domain R7-RRM,4.89 log2 enrichment (interaction score)
same,binding signal,PUM1 PUF domain R7-KRS,4.34 log2 enrichment (interaction score)
GGCUAGAACUAGUGGAUCCCCCGGCGCCCGGCGGCUCGAGCCCGGGUAAGUGUAAAUUGUCUGCAUGCCGCCGGGCGCCAUGCCUGCAGGUCGACUCUAGAAAACAUG,binding signal,PUM1 PUF domain R1-KLL,3.14 log2 enrichment (interaction score)
GGCUAGAACUAGUGGAUCCCCCGGCGCCCGGCGGCUCGAGCCCGGGUAAGUGUAAGUAGUCUGCAUGCCGCCGGGCGCCAUGCCUGCAGGUCGACUCUAGAAAACAUG,binding signal,PUM1 PUF domain R3-LRC,3.66 log2 enrichment (interaction score)
same,binding signal,PUM1 PUF domain R3-TME,4.56 log2 enrichment (interaction score)
same,binding signal,PUM1 PUF domain R3-LYA,4.73 log2 enrichment (interaction score)
